SRC3 inh: inhibitors of human steroid receptor coactivator 3 (SRC3). Q9Y6Q9. HEK293 GAL4-SRC3 luciferase reporter, luminescence. inhibition, % at 3.6 µM. 0.17% of 360,000 active;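 active = inhibition above a per-campaign cutoff, the mean of all compounds plus 3 SD, cut at about 60% in these data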;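 also: 0% = DMSO-treated cells and 100% = gossypol-treated cells at 36 µM; higher means less SRC3-driven luciferase light from the GAL4 reporter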
COUP-TFII inh: blocks human COUP-TFII nuclear receptor. P24468. HEK293T NGFI-A luciferase reporter, luminescence. inhibition, % at 8.6 µM. 0.7% of 370,000 active. AID 686940;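 active = inhibition above a per-plate cutoff, mean inhibition of test wells between control levels plus 3 SD, cut at about 38% in these data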;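 also: cells cotransfected with COUP-TFII expression vector driving the NGFI-A reporter; 0% = median of COUP-TF2 test wells and 100% = reporter-only cells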
SRC2 inh: human SRC2 (NCOA2) inhibition; Q15596; inhibition, % at 9 µM; HEK293 GAL4-SRC2 luciferase reporter, luminescence; 0.17% of 370,000 active;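 active = inhibition above the mean inhibition of all tested compounds plus 3 SD, set per campaign, cut at about 52% in these data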;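 also: 0% = DMSO treated cells and 100% = cells given Gossypol at 36 µM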
Gli-Sufu block: antagonists of Gli-Sufu signaling | Sufu-KO-LIGHT fibroblasts, Gli luciferase reporter luminescence | inhibition, % at 5 µM | 0.74% of 340,000 active | AID 588413;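 active = inhibition above about 55%, limit read from the data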;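 also: 0% = DMSO-treated cells and 100% = wells with medium but no cells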
SRC1 inh: human NCOA1 inhibition; inhibition, % at 3.6 µM; Q15788; 0.12% of 360,000 active; HEK293 GAL4-SRC1 luciferase reporter, luminescence;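 active = inhibition above the campaign mean plus 3 SD, with each screening campaign given its own cutoff, cut at about 60% in these data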;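 also: 0% = DMSO treated cells and 100% = gossypol at 36 µM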
NR5A2 inv ag: NR5A2 inverse agonism in reporter assay | HEK293T StAR-luciferase reporter, LRH-1 transfected, 24 h | 0.13% of 360,000 active | inhibition, % at 3.6 µM | AID 602396 | O00482;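 active = inhibition above the mean inhibition of all tested compounds plus 3 SD, cut at about 73% in these data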;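 also: 0% = DMSO wells and 100% = reporter-only cells lacking LRH-1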
Gli antag conf: confirmation of Gli-SUFU pathway antagonists | 40% of 2,500 active | inhibition, % at 5 µM | shares compounds with Gli-Sufu block | Sufu-KO-LIGHT cells, Gli luciferase reporter, luminescence;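 active = mean inhibition at 5 µM reaching about 45%, limit read from the data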;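 also: plate controls were DMSO-treated cells for no effect and wells lacking cells for full effect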
Gli cytotox: counter-screen for Gli-SUFU antagonists: cytotoxicity | shares compounds with Gli-Sufu block | Sufu-KO-LIGHT cells cytotoxicity, ATP luminescence | cytotoxicity, % at 5 µM | 32% of 2,500 active | AID 651994;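 active = mean cytotoxicity at 5 µM above about 25%, limit read from the data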;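 also: cells exposed to compound overnight for roughly 16 to 18 hours; plate controls were DMSO wells with cells for no effect and medium without cells for full effect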
Wnt3a cs: inhibits Wnt3a reporter, counter-screen for Gli-SUFU antagonists; shares compounds with Gli-Sufu block; Wnt-LIGHT cells, Wnt3a-driven luciferase reporter, luminescence; inhibition, % at 6.25 µM; 20% of 2,500 active;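 active = mean inhibition above about 25%, limit read from the data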
Numbers without * were called inactive; / = not tested or not shown. Only some compounds are listed: those with a hit (about 1.3% of all), similar ones and a draw of the others.

SMILES	SRC3 inh	COUP-TFII inh	SRC2 inh	Gli-Sufu block	SRC1 inh	NR5A2 inv ag	Gli antag conf	Gli cytotox	Wnt3a cs
Cc1c(NC(=S)NC(NC(=O)C(C)(C)C)C(Cl)(Cl)Cl)c(=O)n(-c2ccccc2)n1C (stereo not drawn)	12	8	0	51	-6	13	25	1	6
COc1ccc(C(C(=O)NC2CCCCC2)N(C(=O)CCl)c2ccc(OC)cc2)cc1 (stereo not drawn)	41	/	/	84*	-14	2	33	19	-40
Cc1ccc(Cn2cc(COC(=O)Nc3ccc(F)cc3)nn2)cc1	/	-15	-29	/	/	/	/	/	/
Cc1ccc[n+](C(C)C(=O)c2ccc(Cl)cc2)c1 (stereo not drawn)	-13	0	-7	-12	-8	14	/	/	/
CCCCCCCCN1C(=O)[C@@H](CC(=O)NCc2cccs2)C[C@@]2(C(=O)OC)C1=C[C@H](C1CCCC1)O[C@@H]2C	/	7	0	/	/	/	/	/	/
O=C(CN1CCOc2ccccc21)N1CCN(c2cccc(Cl)c2)CC1	-4	-2	-22	61*	-22	-15	20	10	-17
CN(C)S(=O)(=O)c1cccc(C(=O)OCC(=O)Nc2sccc2C#N)c1	17	/	/	99*	-6	9	17	5	-65
CCCC(=O)NC(c1ccccc1)c1ccc2cccnc2c1O (stereo not drawn)	26	9	34	-11	19	11	/	/	/
COc1ccc(N2CCN(C3CCCN(C(=O)c4ccoc4)C3)CC2)cc1 (stereo not drawn)	15	-2	2	55*	5	-8	4	-6	6
Clc1cccc(Nc2ncnc3ccc(Br)cc23)c1	29	25	37	62*	28	0	20	2	11
O=C(Cc1ccccc1F)Nc1nc2ccccc2[nH]1	-15	-30	-11	67*	-6	-46	12	8	-34
CCCCS(=O)(=O)NCC1CCN(C(=O)C(=O)c2cc3ccccc3o2)CC1	/	-8	-24	/	/	/	/	/	/
CCCCNS(=O)(=O)/C=C/c1ccccc1CCNC(=O)OC(C)(C)C	/	-2	-8	/	/	/	/	/	/
Cc1nc2ncccn2c1-c1csc(Nc2ccc(O)cc2)n1	1	-85	-31	55*	-34	16	52*	19	-35
CCn1c(COc2ccc(C)cc2)nnc1SCC(=O)Nc1ccccc1-c1ccccc1	/	10	6	/	/	/	/	/	/
CCCC(=O)N1CCN(S(=O)(=O)c2cc(Cl)ccc2OC)CC1	23	-8	-21	55*	0	-10	5	11	-3
Nc1ncnc2c1ncn2[C@@H]1O[C@H](C(=O)N[C@@H](CCc2ccccc2)C(=O)N2CCN(C(=O)N3CCOCC3)CC2)[C@@H](O)[C@H]1O	/	-21	3	/	/	/	/	/	/
CCN(CC)c1ccc(/C=N/NC(=O)c2c(Cl)cnn2C)c(O)c1	76*	-33	13	87*	22	42	68*	33*	59*
O=C(COc1ccccc1)Nc1ccc(OC(F)(F)C(F)F)c(NC(=O)COc2ccccc2)c1	4	21	-5	61*	-26	11	4	2	-57
Cc1sc(-c2ccccn2)nc1OC(=O)c1ccc(Cl)c(Cl)c1	3	0	6	3	-6	-21	/	/	/
O=C(O)Cn1cccc1C(=O)c1ccccc1	-1	/	/	96*	-3	-3	9	4	-15
COC(=O)[C@@H](NC(=O)NCc1ccc(F)cc1)C(C)C	3	-9	-2	0	-1	4	/	/	/
CCC(=O)Nc1ccc(Cl)cc1C(=O)c1ccc[nH]1	/	4	/	/	/	/	/	/	/

Screening data deposited in PubChem by several laboratories.
